Laboratory results from PubChem BioAssay (Tox21).
Records with an inconclusive call do not appear. Activity calls are given as the source filed them. Unless noted, calls follow the shape of the dose curve; as a rule, active = well fitted curve in the direction sought with a large enough effect in the repeat runs; inconclusive = weak or mixed curves; inactive = no such curve, though single readings can be large; an effect the other way counts as inactive or inconclusive.

Experiments:
[1] = qHTS assay to identify small molecule antagonists of the sonic hedgehog signaling (Shh) pathway (AID 1259369; calls by dose curve; also: nearly all actives have a fitted effect of over 45% in size; also: potency is read from the fitted curve at half-maximal effect)
How it was run: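 NIH/3T3-derived 3T3Gli1-Luc cells with stably integrated Gli1-Luc reporter were preincubated 4hr at 37 C, then given compounds in DMSO plus Shh conditioned medium and incubated 24hr. Firefly luciferase luminescence read after 30min reagent at room temperature.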

[2] = target: Estrogen receptor beta (Homo sapiens) (UniProt Q92731); test: qHTS assay to identify small molecule agonists of the estrogen receptor beta (ER-beta) signaling pathway (AID 1259377; active = well fitted activation curve with a large enough effect in the signal ratio in the repeat runs, not every such curve was filed as active; the % refers to the signal ratio)
Sequence of Estrogen receptor beta (Homo sapiens) (Q92731 whole entry, looked up, the tested form may be a part): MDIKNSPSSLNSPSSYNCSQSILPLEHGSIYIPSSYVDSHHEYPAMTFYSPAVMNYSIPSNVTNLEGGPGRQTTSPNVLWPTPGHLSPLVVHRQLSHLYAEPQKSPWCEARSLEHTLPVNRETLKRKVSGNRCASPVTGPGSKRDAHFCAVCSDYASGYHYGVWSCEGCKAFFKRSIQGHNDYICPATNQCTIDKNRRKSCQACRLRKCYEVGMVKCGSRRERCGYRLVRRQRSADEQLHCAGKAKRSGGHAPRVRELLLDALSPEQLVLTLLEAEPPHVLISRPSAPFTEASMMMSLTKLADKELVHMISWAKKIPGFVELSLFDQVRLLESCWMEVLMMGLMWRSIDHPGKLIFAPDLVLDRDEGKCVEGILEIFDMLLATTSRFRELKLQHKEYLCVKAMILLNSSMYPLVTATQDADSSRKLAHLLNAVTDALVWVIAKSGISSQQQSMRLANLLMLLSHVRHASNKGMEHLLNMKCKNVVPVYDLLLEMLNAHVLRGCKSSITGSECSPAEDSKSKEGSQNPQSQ
How it was run: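 Agonist mode cell assay in GripTite HEK293T cells expressing an ER-beta fusion that drives beta-lactamase from an Upstream Activator Sequence; 16 hr compound exposure at 37C, then 2 h LiveBLAzer B/G FRET substrate at room temperature, fluorescence read-out.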

[3] = target: Estrogen receptor beta (Homo sapiens) (UniProt Q92731); test: qHTS assay to identify small molecule antagonists of the estrogen receptor beta (ER-beta) signaling pathway (AID 1259378; active = well fitted inhibition curve with a large enough effect in the signal ratio in the repeat runs, not every such curve was filed as active; the % refers to the signal ratio)
How it was run: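 ER-beta-UAS-bla HEK293T cells in 2% charcoal-stripped FBS medium treated with compound plus 1nM final 17-beta-estradiol for 16 hr at 37C. Beta-lactamase reporter read by FRET substrate fluorescence after 2 hours at room temperature.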

[4] = qHTS assay to identify small molecule agonists of the androgen receptor (AR) signaling pathway in the presence of an antagonist - cell viability counter screen (AID 1259379);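 also: MDA-kb2 human breast cancer cells carrying an MMTV luciferase reporter; series mostly up to about 92 µM; nearly all actives have a fitted effect of over 25% in size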
How it was run: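 MDA-kb2 human breast carcinoma cells (stable MMTV-luciferase, AR/GR responsive) were seeded 3,000 cells/well, pre-incubated 5 hr at 37C without CO2, then given 3.0uM nilutamide and compounds at 15 concentrations for 16 hr. Viability was read by CellTiter-Fluor fluorescence.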

[5] = qHTS assay to identify small molecule antagonists of the estrogen receptor beta (ER-beta) signaling pathway - cell viability counter screen (AID 1259382); also: series mostly up to about 92 µM; nearly all actives have a fitted effect of over 55% in size
How it was run: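 ER-beta-UAS-bla HEK293T cells (2,000/well, 2% charcoal-stripped FBS) were pre-incubated 6 hr at 37C, then given compound plus 1nM final 17-beta-estradiol for 16 hr. Viability was read in the same wells by CellTiter-Glo luminescence after 30 min at room temperature.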

[6] = target: Estrogen receptor (Homo sapiens) (UniProt P03372); test: qHTS assay to identify small molecule agonists of the estrogen receptor alpha (ER-alpha) signaling pathway in the presence of an antagonist (AID 1259383; calls by dose curve; also: top concentration of the series differs between compounds; nearly all actives have a fitted effect of over 15% in size)
Sequence of Estrogen receptor (Homo sapiens) (P03372 whole entry, looked up): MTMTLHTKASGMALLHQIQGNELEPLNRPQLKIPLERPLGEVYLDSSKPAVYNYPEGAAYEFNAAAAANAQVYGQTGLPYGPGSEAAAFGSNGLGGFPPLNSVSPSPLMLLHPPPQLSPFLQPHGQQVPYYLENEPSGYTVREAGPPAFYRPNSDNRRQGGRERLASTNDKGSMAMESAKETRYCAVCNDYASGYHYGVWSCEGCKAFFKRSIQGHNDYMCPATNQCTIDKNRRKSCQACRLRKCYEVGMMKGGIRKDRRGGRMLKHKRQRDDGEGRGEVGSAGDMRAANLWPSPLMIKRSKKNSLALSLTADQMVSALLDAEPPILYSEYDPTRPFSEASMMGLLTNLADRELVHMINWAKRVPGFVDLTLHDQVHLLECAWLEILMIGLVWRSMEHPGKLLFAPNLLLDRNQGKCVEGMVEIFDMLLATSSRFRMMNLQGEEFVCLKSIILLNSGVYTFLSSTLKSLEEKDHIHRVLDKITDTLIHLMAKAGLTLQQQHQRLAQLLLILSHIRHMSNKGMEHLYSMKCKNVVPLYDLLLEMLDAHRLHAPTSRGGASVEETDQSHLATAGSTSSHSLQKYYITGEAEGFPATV
How it was run: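 VM7Luc4E2 cells (endogenous full-length ER-alpha, 4×ERE-luciferase) were precultured 5 days in phenol red-free medium with 10% charcoal-stripped FBS, given 10.0nM ICI-182,780 (final), then treated with compounds at 15 concentrations for 22hr at 37C; luminescence read with ONE-Glo.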

[7] = qHTS assay to identify small molecule agonists or antagonists of the thyroid stimulating hormone receptor (TSHR) signaling pathway - wild type cell line counter screen (AID 1259384; calls by dose curve)
How it was run: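 Wild-type Hek293 cells, 800/well, 18 h at 37C, then compound with Ro20-1724 for 30 min RT. cAMP by HTRF (cAMP-d2/anti-cAMP cryptate), 1 h RT, fluorescence read. 15 concentrations, triplicates.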

[8] = target: Thyrotropin receptor (Homo sapiens) (UniProt P16473); test: qHTS assay to identify small molecule antagonists of the thyroid stimulating hormone receptor (TSHR) signaling pathway (AID 1259385; calls by dose curve; also: nearly all actives have a fitted effect of over 20% in size)
Sequence of Thyrotropin receptor (Homo sapiens) (P16473 whole entry, looked up): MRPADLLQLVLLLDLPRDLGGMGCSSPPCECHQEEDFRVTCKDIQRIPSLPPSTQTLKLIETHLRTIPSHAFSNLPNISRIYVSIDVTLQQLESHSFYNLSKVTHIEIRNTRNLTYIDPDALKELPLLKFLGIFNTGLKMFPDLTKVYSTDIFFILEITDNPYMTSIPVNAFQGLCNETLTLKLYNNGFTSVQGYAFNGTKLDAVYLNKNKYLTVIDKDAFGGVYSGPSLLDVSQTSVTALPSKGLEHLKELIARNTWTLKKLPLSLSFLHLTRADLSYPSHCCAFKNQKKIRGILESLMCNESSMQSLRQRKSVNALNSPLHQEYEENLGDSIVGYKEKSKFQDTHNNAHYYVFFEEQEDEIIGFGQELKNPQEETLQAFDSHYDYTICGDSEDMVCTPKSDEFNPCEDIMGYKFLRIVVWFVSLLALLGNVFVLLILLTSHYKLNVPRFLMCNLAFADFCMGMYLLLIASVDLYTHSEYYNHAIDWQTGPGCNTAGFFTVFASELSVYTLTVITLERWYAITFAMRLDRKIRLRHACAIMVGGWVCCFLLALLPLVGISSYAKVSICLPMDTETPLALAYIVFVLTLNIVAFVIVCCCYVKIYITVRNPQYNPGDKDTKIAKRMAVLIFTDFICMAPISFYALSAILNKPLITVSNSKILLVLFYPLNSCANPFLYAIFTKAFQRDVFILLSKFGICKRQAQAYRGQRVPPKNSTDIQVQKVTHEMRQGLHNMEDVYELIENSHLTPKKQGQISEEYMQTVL
How it was run: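 TSHR-HEK293 cells (800/well) plated 18 h, then compounds with Ro20-1724 and TSH at 1.5 ng/mL final, 30 min at room temperature. cAMP quantified by HTRF (cAMP-d2/anti-cAMP-cryptate, 1 h); 15 concentrations in triplicate.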

[9] = qHTS assay to identify small molecule agonists of the estrogen receptor alpha (ER-alpha) signaling pathway in the presence of an antagonist - cell viability counter screen (AID 1259386);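 also: cells exposed to compounds for 22 h at 37 °C before the viability read; nearly all actives have a fitted effect of over 30% in size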; also: potency is read from the fitted curve at half-maximal effect
How it was run: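 VM7Luc4E2 cells (endogenous full-length ER-alpha, 4×ERE-luciferase) were held 5 days in phenol red-free medium with 10% charcoal-stripped FBS, plated, then given 10.0nM ICI-182,780 and compounds at 15 concentrations for 22hr at 37C; viability read by CellTiter-Fluor fluorescence.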

[10] = target: Progesterone receptor (Homo sapiens) (UniProt P06401); test: qHTS assay to identify small molecule agonists of the progesterone receptor (PR) signaling pathway (AID 1346784; calls by dose curve; also: nearly all actives have a fitted effect of over 30% in size)
Sequence of Progesterone receptor (Homo sapiens) (P06401 whole entry, looked up): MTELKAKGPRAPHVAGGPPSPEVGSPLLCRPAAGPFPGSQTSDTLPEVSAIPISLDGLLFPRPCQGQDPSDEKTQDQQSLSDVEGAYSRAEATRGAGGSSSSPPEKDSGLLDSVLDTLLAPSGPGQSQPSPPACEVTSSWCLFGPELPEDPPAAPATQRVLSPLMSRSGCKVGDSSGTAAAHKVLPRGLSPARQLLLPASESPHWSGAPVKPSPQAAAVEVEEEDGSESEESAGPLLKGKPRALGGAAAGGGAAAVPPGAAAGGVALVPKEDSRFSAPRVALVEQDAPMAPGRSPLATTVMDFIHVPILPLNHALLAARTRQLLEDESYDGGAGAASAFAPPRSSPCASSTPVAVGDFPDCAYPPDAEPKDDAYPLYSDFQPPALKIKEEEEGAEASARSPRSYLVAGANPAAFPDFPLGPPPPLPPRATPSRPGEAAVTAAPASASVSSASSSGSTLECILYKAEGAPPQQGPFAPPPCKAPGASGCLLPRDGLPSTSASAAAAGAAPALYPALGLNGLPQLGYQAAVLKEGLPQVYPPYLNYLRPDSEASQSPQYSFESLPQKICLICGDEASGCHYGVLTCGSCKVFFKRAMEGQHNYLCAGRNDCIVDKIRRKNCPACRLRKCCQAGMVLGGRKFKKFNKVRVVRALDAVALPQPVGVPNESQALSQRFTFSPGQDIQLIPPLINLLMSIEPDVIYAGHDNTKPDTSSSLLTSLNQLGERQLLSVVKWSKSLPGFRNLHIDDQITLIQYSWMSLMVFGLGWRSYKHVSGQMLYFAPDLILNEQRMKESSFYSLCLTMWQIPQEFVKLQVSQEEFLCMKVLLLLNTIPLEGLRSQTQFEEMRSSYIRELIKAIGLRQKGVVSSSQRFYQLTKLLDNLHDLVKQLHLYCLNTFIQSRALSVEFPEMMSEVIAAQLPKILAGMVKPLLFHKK
How it was run: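 Cells (PR-UAS-bla HEK 293T, GripTite) were plated in assay medium containing 2% charcoal-stripped FBS and incubated 6 hr. Test compounds in DMSO were added for 16 hr at 37C. FRET substrate was then loaded for 2 hr at room temperature before fluorescence reading.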

[11] = target: Progesterone receptor (Homo sapiens) (UniProt P06401); test: qHTS assay to identify small molecule antagonists of the progesterone receptor (PR) signaling pathway (AID 1346795; active = well fitted inhibition curve with a large enough effect in the signal ratio in the repeat runs, not every such curve was filed as active; the % refers to the signal ratio)
How it was run: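 Antagonist mode: compounds tested against 1 nM (final) promegestone stimulation in HEK293T cells expressing PR-UAS-bla reporter, 16 hr at 37C, 5% CO2; beta-lactamase activity detected via B/G FRET substrate after 2 hr at room temperature.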

[12] = qHTS assay to identify small molecule antagonists of the progesterone receptor (PR) signaling pathway - cell viability counter screen (AID 1346798); also: series mostly up to about 92 µM; nearly all actives have a fitted effect of over 50% in size
How it was run: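 Counter screen for cytotoxicity: viability of PR-UAS-bla HEK293T cells was measured with CellTiter-Glo luminescence following 16 hr compound exposure in the presence of R5020.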

[13] = qHTS assay to identify small molecule agonists of the TGF-beta/Smad signaling pathway - cell viability counter screen (AID 1346829); also: top concentration of the series differs between compounds; nearly all actives have a fitted effect of over 45% in size
How it was run: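 Here the cytotoxicity of library compounds is measured in SBE-bla HEK 293T cells treated for 5 hr, using CellTiter-Glo added to wells already read for the beta-lactamase reporter.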

[14] = target: Thyrotropin-releasing hormone receptor (Homo sapiens) (UniProt P34981); test: qHTS assay to identify small molecule antagonists of the thyrotropin-releasing hormone receptor (TRHR) signaling pathway (AID 1346877; active = well fitted inhibition curve with a large enough effect in the repeat runs, not every such curve was filed as active; also: series mostly up to about 51 µM)
Sequence of Thyrotropin-releasing hormone receptor (Homo sapiens) (P34981 whole entry, looked up): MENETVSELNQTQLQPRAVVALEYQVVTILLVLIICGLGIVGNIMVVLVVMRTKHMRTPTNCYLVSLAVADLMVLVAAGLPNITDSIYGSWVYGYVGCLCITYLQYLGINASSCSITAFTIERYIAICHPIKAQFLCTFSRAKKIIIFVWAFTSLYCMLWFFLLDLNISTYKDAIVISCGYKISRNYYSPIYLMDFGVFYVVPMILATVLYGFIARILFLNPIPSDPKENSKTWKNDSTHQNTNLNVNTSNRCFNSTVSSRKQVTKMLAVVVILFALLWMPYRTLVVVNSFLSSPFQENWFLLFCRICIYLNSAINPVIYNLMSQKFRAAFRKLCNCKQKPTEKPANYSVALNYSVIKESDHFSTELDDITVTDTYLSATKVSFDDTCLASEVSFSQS
How it was run: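 TRHR-expressing HEK293 cells were seeded, cultured 18 h at 37 °C, then loaded with calcium dye for 2 h. Compounds were pre-incubated 5 min at room temperature before 1 nM TRH (final) was added, and kinetic fluorescence was recorded for 3 min.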

[15] = target: Thyrotropin-releasing hormone receptor (Homo sapiens) (UniProt P34981); test: qHTS assay to identify small molecule agonists of the thyrotropin-releasing hormone receptor (TRHR) signaling pathway (AID 1346891; calls by dose curve; also: series mostly up to about 58 µM)
How it was run: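 Cells: TRHR-Hek293, seeded and incubated 18 h. Dye loading: 2 h at 37 °C. Compound added from DMSO stock by pin tool. Read-out: kinetic calcium fluorescence over 3 min.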

[16] = qHTS assay to identify small molecule agonists of the estrogen receptor beta (ER-beta) signaling pathway - cell viability counter screen (AID 1259380); also: nearly all actives have a fitted effect of over 30% in size
How it was run: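 ER-beta-UAS-bla HEK293T cells in medium with 2% charcoal-stripped FBS were preincubated 6 hr at 37C, dosed with compound in DMSO for 16 hr, then after the bla read, CellTiter-Glo was added for 30 min at room temperature; luminescence recorded.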

[17] = qHTS assay to identify small molecule agonists of the progesterone receptor (PR) signaling pathway - cell viability counter screen (AID 1346799; calls by dose curve; also: nearly all actives have a fitted effect of over 45% in size)
How it was run: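 Cells (PR-UAS-bla HEK293T) are plated at 3,000/well in 2% charcoal-stripped FBS medium, rested 6 hr, dosed and incubated 16 hr at 37C. CellTiter-Glo is then added and luminescence measured after 30 min at room temperature.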

[18] = qHTS assay to identify small molecule antagonists of the TGF-beta/Smad signaling pathway - cell viability counter screen (AID 1346824); also: nearly all actives have a fitted effect of over 50% in size
How it was run: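 SBE-bla HEK 293T cells, incubated overnight, then compound plus 0.25 ng/mL TGF-beta1 (stock added) for 5 hr at 37 C. Viability was read in the same wells by CellTiter-Glo luminescence after 30 min at room temperature.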

[19] = qHTS assay to identify small molecule agonists of the TGF-beta/Smad signaling pathway (AID 1346859; active = well fitted activation curve with a large enough effect in the signal ratio in the repeat runs, not every such curve was filed as active; the % refers to the signal ratio; also: series mostly up to about 77 µM)
How it was run: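 Reporter line: HEK 293T with stably integrated SBE-controlled beta-lactamase. Compound exposure lasts 5 hr at 37 C and 5% CO2; substrate loading follows for 2 hr at room temperature, with emission read at 460 and 530 nm.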

Measured: Potency

OCC(CO)(CO)CO
not listed: [16] | [17] | [18] | [19]
inactive: all other assays above

O=C1C(N(CO)C(=O)NCO)N(CO)C(=O)N1CO (configuration not stated)
not listed: [11] | [19]
inactive: all other assays above

C=CC(C)(C)C
not listed: [14] | [15] | [18]
inactive: all other assays above

CC(=O)OC/C=C(\C)CCC=C(C)C
not listed: [2] | [3] | [14] | [15] | [17]
inactive: all other assays above

Cc1ccccc1C=O
not listed: [2] | [3] | [17] | [19]
inactive: all other assays above

O=C(c1ccccc1)c1ccc(O)c(O)c1O
active: [1] 54.9 µM | [9] 61.6 µM
not listed: [2] | [3] | [4] | [8] | [11] | [16] | [17]
inactive: all other assays above

CCOC(=O)CC(=O)OCC
not listed: [2] | [3] | [6] | [16]
inactive: all other assays above

CC[N+](CC)(CC(=O)Nc1c(C)cccc1C)Cc1ccccc1
not listed: [2] | [3] | [6] | [14] | [15] | [16] | [18]
inactive: all other assays above

OB(O)O
not listed: [2] | [3] | [11] | [18]
inactive: all other assays above

C=C1C[C@]23C[C@@]1(O)CC[C@H]2[C@@]12C=C[C@H](O)[C@@](C)(C(=O)O1)[C@H]2[C@@H]3C(=O)O
not listed: [2] | [3] | [6] | [11] | [14] | [15] | [17] | [18]
inactive: all other assays above
